About 83,000 compounds went through this panel and 20% of them were active in at least one assay; those are over-represented in the sample as a whole.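 48-hour exposure, single concentration, 96-well plates; percent growth endpoint where 0 means no net growth. Active: below 10.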 Calls of active or inactive are those of the source.
Columns and labels:
Assay in all cases: NCI-60 one-dose screen, 48 h (100 = growth as untreated, 0 = no growth, -100 = all killed)
Conditions in all cases: 10 µM unless noted
HCT-15 colon = test system: HCT-15 colon
HT29 colon = test system: HT29 colon
SNB-75 CNS = test system: SNB-75 CNS
SNB-19 CNS = test system: SNB-19 CNS
U251 CNS = test system: U251 CNS
PC-3 prostate = test system: PC-3 prostate
SK-MEL-5 melanoma = test system: SK-MEL-5 melanoma
UACC-62 melanoma = test system: UACC-62 melanoma
LOX IMVI melanoma = test system: LOX IMVI melanoma
SK-MEL-28 melanoma = test system: SK-MEL-28 melanoma

Measured: growth

CCOC(=O)c1ccc(-c2ccc3cc(OC)ccc3c2)nc1C
inactive: HCT-15 colon 99.2% | HT29 colon 80.2% | SNB-75 CNS 110% | SNB-19 CNS 99.6% | U251 CNS 104% | PC-3 prostate 100% | SK-MEL-5 melanoma 107% | UACC-62 melanoma 85.2% | LOX IMVI melanoma 105% | SK-MEL-28 melanoma 91.5%

Cc1ccc(/C(=N\N=C(N)N)c2ccccc2)cc1
inactive: SNB-75 CNS 28.5% | U251 CNS 12.7% | PC-3 prostate 14.1% | UACC-62 melanoma 20.7% | LOX IMVI melanoma 28.3% | SK-MEL-28 melanoma 64.4%
active: HCT-15 colon -4.22% | HT29 colon 3.12% | SNB-19 CNS 9.71% | SK-MEL-5 melanoma -13.4%

COc1cc(NC(=O)c2cccc(-c3cc(=O)c4c(O)c(OC)c(OC)cc4o3)c2)cc(OC)c1OC
inactive: HCT-15 colon 59.9% | HT29 colon 62.8% | SNB-75 CNS 32.3% | SNB-19 CNS 50% | U251 CNS 44.8% | PC-3 prostate 49.8% | SK-MEL-5 melanoma 39.2% | UACC-62 melanoma 49.4% | LOX IMVI melanoma 33% | SK-MEL-28 melanoma 77.4%

NC(N)=N/N=C/c1ccc(Br)cc1
inactive: HCT-15 colon 23.4% | SNB-75 CNS 34% | SNB-19 CNS 35.8% | U251 CNS 25.4% | PC-3 prostate 27.8% | SK-MEL-5 melanoma 13.2% | UACC-62 melanoma 36.3% | LOX IMVI melanoma 43% | SK-MEL-28 melanoma 58.9%
active: HT29 colon 9.57%

N#Cc1c(-c2ccccc2)nc(SCC2CO2)nc1N1CCOCC1 (stereo not given)
inactive: HCT-15 colon 74.2% | HT29 colon 74% | SNB-75 CNS 34.1% | SNB-19 CNS 60.9% | U251 CNS 75.3% | PC-3 prostate 36.1% | SK-MEL-5 melanoma 84.9% | UACC-62 melanoma 51.9% | LOX IMVI melanoma 76.6% | SK-MEL-28 melanoma 64.7%

CN1CCN(c2ccc(Nc3ncc(Cl)c(NC[C@@H]4CCCO4)n3)cc2)CC1
inactive: HCT-15 colon 24.3% | HT29 colon 16% | SNB-19 CNS 53.9% | U251 CNS 32.5% | PC-3 prostate 30.7% | SK-MEL-5 melanoma 31% | UACC-62 melanoma 38.5% | SK-MEL-28 melanoma 50.9%
active: SNB-75 CNS 6.49% | LOX IMVI melanoma 8.91%

Clc1ccc2[nH]c3c(NCCCN4CCOCC4)ncnc3c2c1
inactive: HCT-15 colon 84.1% | HT29 colon 18.6% | SNB-75 CNS 85% | SNB-19 CNS 92.9% | U251 CNS 69.6% | PC-3 prostate 75.6% | SK-MEL-5 melanoma 67% | UACC-62 melanoma 80.1% | LOX IMVI melanoma 64.5% | SK-MEL-28 melanoma 91.2%

O=[N+]([O-])c1ccc(-c2cc3c(Nc4ccc(Cl)c(C(F)(F)F)c4)ncnc3s2)cc1
active: HT29 colon 3.89% | U251 CNS 8.85% | SK-MEL-5 melanoma -42.5% | UACC-62 melanoma -1.39% | LOX IMVI melanoma 6.09%
inactive: HCT-15 colon 10.2% | SNB-75 CNS 16.4% | SNB-19 CNS 12.1% | PC-3 prostate 11.5% | SK-MEL-28 melanoma 20.1%

CN1C(=O)CCC(N2C(=O)c3cccc(NCCOCCOCCNC(=O)c4cc5c(o4)C(=O)c4ccccc4C5=O)c3C2=O)C1=O (stereo not given)
active: HCT-15 colon -79% | HT29 colon 0.328% | SNB-75 CNS -98.2% | SNB-19 CNS 1.34% | U251 CNS -5.25% | PC-3 prostate 7.64% | SK-MEL-5 melanoma -97% | UACC-62 melanoma -91% | LOX IMVI melanoma -53.6% | SK-MEL-28 melanoma -19.9%

O=C(Oc1ccc([N+](=O)[O-])cc1)c1ccc(CBr)cc1
inactive: HCT-15 colon 76.9% | HT29 colon 92.3% | SNB-75 CNS 89.2% | SNB-19 CNS 91.5% | U251 CNS 82.4% | PC-3 prostate 87% | SK-MEL-5 melanoma 95.2% | UACC-62 melanoma 82.2% | LOX IMVI melanoma 67.2% | SK-MEL-28 melanoma 104%

COc1ccc(N(C)c2nc(Cl)nc3cnn(C)c23)cc1
active: HCT-15 colon 9.08% | HT29 colon -9.42% | SK-MEL-5 melanoma -25.2%
inactive: SNB-75 CNS 18.7% | SNB-19 CNS 29.7% | U251 CNS 17.8% | PC-3 prostate 16.2% | UACC-62 melanoma 32% | LOX IMVI melanoma 18.7% | SK-MEL-28 melanoma 58.2%

CN1CCN(c2ccc3nc(/N=C/c4ccc5sc(-c6ccc([N+](=O)[O-])cc6)nc5c4)sc3c2)CC1
inactive: HCT-15 colon 102% | HT29 colon 103% | SNB-75 CNS 106% | SNB-19 CNS 104% | U251 CNS 93.9% | PC-3 prostate 104% | SK-MEL-5 melanoma 90.6% | UACC-62 melanoma 104% | LOX IMVI melanoma 117% | SK-MEL-28 melanoma 107%

COc1cc(/C=C2\C=C(c3ccccc3)N(CCc3ccccc3)C2=O)cc(OC)c1OC
inactive: HCT-15 colon 94.1% | HT29 colon 74.8% | SNB-19 CNS 65.4% | U251 CNS 52.5% | PC-3 prostate 76.2% | SK-MEL-5 melanoma 57.7% | UACC-62 melanoma 56.1% | LOX IMVI melanoma 58.2% | SK-MEL-28 melanoma 84.1%
active: SNB-75 CNS -6.74%
